Outcome and AC50 data for seven compounds are collected here from PubChem BioAssay (EPA / NIEHS).

Assay [1] has as its target human Peroxisome Proliferator-activated Receptor delta (PPARd), PPARD (gene 5467) (UniProt Q03181). The experiment in a line: ATG_PPARd_TRANS: Attagene TRANS-FACTORIAL HepG2 Assay for human Peroxisome Proliferator-activated Receptor delta (PPARd) (AID 2283002). In short, it runs like this:
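Measured quantity: GAL4-UAS reporter transcript induction in HepG2 after 24 h chemical dosing, with NR-Gal4 chimeras supplied by transient transfection. Detection by RT-PCR and capillary electrophoresis; upward fit against DMSO.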

For assay [2], the target named is human Retinoic Acid Receptor beta (RARb), RARB (gene 5915) (UniProt P10826). In words: ATG_RARb_TRANS: Attagene TRANS-FACTORIAL HepG2 Assay for human Retinoic Acid Receptor beta (AID 2283004). In short, it runs like this:
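HepG2, transient MRTU transfection, NR–Gal4 chimera, 24 h treatment; RT-PCR plus CE fluorescence detection of reporter mRNA; gain of signal vs DMSO.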

For assay [3], the target named is Retinoic acid receptor alpha (Homo sapiens) (UniProt P10276). In words: ATG_RARa_TRANS: Attagene TRANS-FACTORIAL HepG2 Assay for human Retinoic Acid Receptor alpha (RARa) (AID 2283005). The gist of the method: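 HepG2 cells transiently transfected with multiple reporter units expressing chimeric RARα-GAL4 fusion, with GAL4-UAS-driven reporters. After 24 h compound exposure, reporter mRNA induction quantified by RT-PCR and capillary electrophoresis with fluorescent labeling; gain-of-signal fitted relative to DMSO control.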

Assay [4] addresses Peroxisome proliferator-activated receptor gamma (Homo sapiens) (UniProt P37231). The experiment in a line: ATG_PPARg_TRANS: Attagene TRANS-FACTORIAL HepG2 Assay for human Peroxisome Proliferator-activated Receptor-gamma (PPARg) (AID 2283007). In short, it runs like this:
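Endpoint reflects upward reporter mRNA change versus DMSO controls. Setup: transiently transfected HepG2, GAL4-UAS reporters driven by chimeric NR-Gal4, 24 h incubation, RT-PCR with capillary electrophoresis read-out.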

Assay [5] deals with Nuclear receptor subfamily 1 group I member 2 (Homo sapiens) (UniProt O75469). In words: ATG_PXR_TRANS: Attagene TRANS-FACTORIAL HepG2 Assay for human Pregnane X Receptor (PXR) (AID 2283008). The gist of the method: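 HepG2 cells transiently transfected with multiple reporter units, here a PXR-GAL4 chimera driving a GAL4-UAS reporter; 24 h compound exposure. Reporter mRNA measured by RT-PCR, FAM labelling and capillary electrophoresis; gain of signal fitted against DMSO baseline.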

The target of assay [6] is human Retinoic Acid Receptor gamma (RARg), RARG (gene 5916) (UniProt P13631). In words: ATG_RARg_TRANS: Attagene TRANS-FACTORIAL HepG2 Assay for human Retinoic Acid Receptor gamma (RARg) (AID 2283009). The gist of the method: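 HepG2 transiently transfected with GAL4-UAS reporter units and chimeric NR-Gal4 constructs; 24 h compound exposure. Reporter mRNA quantified by RT-PCR, FAM labeling, HpaI digestion and capillary electrophoresis; gain-of-signal versus DMSO.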

The target of assay [7] is human RAR-related Orphan Receptor beta (RORb), RORB (gene 6096) (UniProt Q92753). The experiment in a line: ATG_RORb_TRANS: Attagene TRANS-FACTORIAL HepG2 Assay for human RAR-related Orphan Receptor beta (RORb) (AID 2283010). The gist of the method:
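HepG2 cells transiently transfected with GAL4-UAS reporter units expressing chimeric NR-Gal4 protein; reporter mRNA measured 24 h after dosing by RT-PCR, 6-FAM labelling and capillary electrophoresis. Gain-of-signal fitted relative to DMSO baseline.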

For assay [8], the target named is human RAR-related Orphan Receptor gamma (RORg), RORC (gene 6097) (UniProt P51449). The experiment in a line: ATG_RORg_TRANS: Attagene TRANS-FACTORIAL HepG2 Assay for human RAR-related Orphan Receptor gamma (RORg) (AID 2283011). The gist of the method:
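Activity is scored as increase in GAL4-UAS reporter mRNA over DMSO, detected by fluorescent RT-PCR and capillary electrophoresis in HepG2 cells transiently expressing a RORg-Gal4 chimera, 24 h after dosing.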

Assay [9] has as its target Retinoic acid receptor RXR-alpha (Homo sapiens) (UniProt P19793). The experiment in a line: ATG_RXRa_TRANS: Attagene TRANS-FACTORIAL HepG2 Assay for human Retinoid X Receptor alpha (RXRa) (AID 2283012). The gist of the method:
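HepG2 cells transiently transfected with GAL4-UAS reporter units and chimeric RXRa-Gal4 protein, treated 24 h. Reporter mRNA measured by RT-PCR, fluorescent labelling, HpaI digestion and capillary electrophoresis. Induction fitted against DMSO.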

For assay [10], the target named is human Retinoid X Receptor beta (RXRb), RXRB (gene 6257) (UniProt P28702). The experiment in a line: ATG_RXRb_TRANS: Attagene TRANS-FACTORIAL HepG2 Assay for human Retinoid X Receptor beta (RXRb) (AID 2283013). The gist of the method: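 HepG2 cells were transiently transfected with multiplexed GAL4-UAS reporters and a chimeric RXRb-Gal4 construct, then exposed for 24 h. Reporter mRNA was quantified by RT-PCR, FAM labeling, HpaI digestion and capillary electrophoresis; gain of signal was scored against DMSO.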

Assay [11] deals with human Thyroid Receptor alpha (THRa1), THRA (gene 7067) (UniProt P10827). In words: ATG_THRa1_TRANS: Attagene TRANS-FACTORIAL HepG2 Assay for human Thyroid Receptor alpha (THRa1) (AID 2283014). The gist of the method:
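First, HepG2 cells receive multiple GAL4-UAS reporter units and the chimeric receptor. They are then dosed for 24 h, after which RNA is reverse-transcribed, amplified, labelled, HpaI-cut and sized by capillary electrophoresis; gain relative to DMSO is scored.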

Results filed as inconclusive are left out. Activity calls are given as the source filed them. The calls were made as follows: active = hit-call score of the fitted dose curve at least 0.9, where 1 is the maximum; inconclusive = response in the unintended direction; inactive = score below 0.9.

Chain of Retinoic acid receptor RXR-alpha (Homo sapiens) (P19793 whole entry, looked up, the tested form may be a part): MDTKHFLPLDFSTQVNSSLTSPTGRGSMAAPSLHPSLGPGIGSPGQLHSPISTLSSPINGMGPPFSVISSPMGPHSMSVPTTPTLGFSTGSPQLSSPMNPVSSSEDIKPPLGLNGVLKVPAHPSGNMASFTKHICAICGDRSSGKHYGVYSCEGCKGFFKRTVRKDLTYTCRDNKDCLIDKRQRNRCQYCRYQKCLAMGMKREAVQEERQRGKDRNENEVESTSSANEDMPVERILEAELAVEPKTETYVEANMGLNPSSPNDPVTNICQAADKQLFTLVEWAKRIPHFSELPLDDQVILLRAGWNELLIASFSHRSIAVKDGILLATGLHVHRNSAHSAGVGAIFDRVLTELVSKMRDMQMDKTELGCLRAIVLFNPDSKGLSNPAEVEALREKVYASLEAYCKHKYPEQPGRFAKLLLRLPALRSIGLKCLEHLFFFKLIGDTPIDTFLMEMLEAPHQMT
Chain of human Retinoid X Receptor beta (RXRb), RXRB (gene 6257) (P28702 whole entry, looked up, the tested form may be a part): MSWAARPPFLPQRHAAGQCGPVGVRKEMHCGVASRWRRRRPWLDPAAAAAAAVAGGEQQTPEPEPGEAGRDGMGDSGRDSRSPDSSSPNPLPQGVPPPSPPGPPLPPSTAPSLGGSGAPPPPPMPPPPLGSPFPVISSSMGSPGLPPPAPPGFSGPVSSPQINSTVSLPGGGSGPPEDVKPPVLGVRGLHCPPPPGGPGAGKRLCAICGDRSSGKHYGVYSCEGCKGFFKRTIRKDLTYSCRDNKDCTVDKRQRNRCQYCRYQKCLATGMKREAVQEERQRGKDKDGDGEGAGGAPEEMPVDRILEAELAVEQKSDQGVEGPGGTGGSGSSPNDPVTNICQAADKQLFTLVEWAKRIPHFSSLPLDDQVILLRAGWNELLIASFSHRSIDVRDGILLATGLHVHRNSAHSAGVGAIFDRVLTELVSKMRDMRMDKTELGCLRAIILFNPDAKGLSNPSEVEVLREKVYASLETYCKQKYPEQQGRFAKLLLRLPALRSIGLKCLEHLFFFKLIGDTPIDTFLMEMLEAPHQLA
Chain of Retinoic acid receptor alpha (Homo sapiens) (P10276 whole entry, looked up, the tested form may be a part): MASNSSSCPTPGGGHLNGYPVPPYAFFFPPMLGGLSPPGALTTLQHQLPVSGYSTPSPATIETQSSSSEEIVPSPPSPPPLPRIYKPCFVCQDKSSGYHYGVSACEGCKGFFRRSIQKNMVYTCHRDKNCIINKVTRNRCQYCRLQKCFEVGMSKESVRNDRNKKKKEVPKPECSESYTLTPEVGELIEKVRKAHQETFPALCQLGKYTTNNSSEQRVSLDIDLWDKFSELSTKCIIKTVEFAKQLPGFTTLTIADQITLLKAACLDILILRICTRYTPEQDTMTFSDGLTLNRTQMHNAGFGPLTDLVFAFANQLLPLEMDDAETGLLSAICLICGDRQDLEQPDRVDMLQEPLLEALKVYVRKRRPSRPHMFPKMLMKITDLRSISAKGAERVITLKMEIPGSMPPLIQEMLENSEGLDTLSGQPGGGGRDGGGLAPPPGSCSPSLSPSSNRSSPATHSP
Chain of human Retinoic Acid Receptor beta (RARb), RARB (gene 5915) (P10826 whole entry, looked up, the tested form may be a part): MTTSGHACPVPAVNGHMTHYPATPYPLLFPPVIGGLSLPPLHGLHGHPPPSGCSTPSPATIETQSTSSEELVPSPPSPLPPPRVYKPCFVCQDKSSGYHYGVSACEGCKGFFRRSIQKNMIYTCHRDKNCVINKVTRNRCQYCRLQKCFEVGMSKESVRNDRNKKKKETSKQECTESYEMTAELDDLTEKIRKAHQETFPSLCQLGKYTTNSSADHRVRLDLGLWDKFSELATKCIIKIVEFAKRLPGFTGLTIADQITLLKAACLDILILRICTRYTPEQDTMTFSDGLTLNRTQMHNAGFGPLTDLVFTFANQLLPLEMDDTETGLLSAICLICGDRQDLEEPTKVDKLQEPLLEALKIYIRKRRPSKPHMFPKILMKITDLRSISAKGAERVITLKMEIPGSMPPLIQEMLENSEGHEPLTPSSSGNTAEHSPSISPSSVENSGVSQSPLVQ
Chain of human Peroxisome Proliferator-activated Receptor delta (PPARd), PPARD (gene 5467) (Q03181 whole entry, looked up, the tested form may be a part): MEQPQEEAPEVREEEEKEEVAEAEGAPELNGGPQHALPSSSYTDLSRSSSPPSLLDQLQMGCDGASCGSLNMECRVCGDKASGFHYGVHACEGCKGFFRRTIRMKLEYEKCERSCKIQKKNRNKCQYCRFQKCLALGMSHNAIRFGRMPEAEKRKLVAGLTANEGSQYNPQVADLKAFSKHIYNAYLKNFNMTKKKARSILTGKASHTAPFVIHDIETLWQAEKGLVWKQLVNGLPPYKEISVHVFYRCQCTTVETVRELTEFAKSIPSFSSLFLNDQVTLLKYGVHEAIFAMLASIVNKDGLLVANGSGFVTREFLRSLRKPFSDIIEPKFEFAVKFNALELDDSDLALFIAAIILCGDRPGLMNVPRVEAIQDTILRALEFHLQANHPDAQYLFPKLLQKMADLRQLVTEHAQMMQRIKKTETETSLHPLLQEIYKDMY
Chain of Nuclear receptor subfamily 1 group I member 2 (Homo sapiens) (O75469 whole entry, looked up, the tested form may be a part): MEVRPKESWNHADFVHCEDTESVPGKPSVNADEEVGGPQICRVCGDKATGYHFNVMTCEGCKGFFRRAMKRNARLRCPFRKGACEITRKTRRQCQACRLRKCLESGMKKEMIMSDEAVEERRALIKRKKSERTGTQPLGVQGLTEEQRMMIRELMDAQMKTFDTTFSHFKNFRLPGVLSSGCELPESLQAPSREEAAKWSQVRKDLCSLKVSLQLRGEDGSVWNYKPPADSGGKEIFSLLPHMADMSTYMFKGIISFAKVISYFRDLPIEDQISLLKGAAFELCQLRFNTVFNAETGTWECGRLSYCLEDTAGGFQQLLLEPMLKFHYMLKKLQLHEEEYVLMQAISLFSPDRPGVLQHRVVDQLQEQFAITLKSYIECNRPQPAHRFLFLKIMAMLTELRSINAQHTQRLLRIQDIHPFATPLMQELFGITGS
Chain of human Thyroid Receptor alpha (THRa1), THRA (gene 7067) (P10827 whole entry, looked up, the tested form may be a part): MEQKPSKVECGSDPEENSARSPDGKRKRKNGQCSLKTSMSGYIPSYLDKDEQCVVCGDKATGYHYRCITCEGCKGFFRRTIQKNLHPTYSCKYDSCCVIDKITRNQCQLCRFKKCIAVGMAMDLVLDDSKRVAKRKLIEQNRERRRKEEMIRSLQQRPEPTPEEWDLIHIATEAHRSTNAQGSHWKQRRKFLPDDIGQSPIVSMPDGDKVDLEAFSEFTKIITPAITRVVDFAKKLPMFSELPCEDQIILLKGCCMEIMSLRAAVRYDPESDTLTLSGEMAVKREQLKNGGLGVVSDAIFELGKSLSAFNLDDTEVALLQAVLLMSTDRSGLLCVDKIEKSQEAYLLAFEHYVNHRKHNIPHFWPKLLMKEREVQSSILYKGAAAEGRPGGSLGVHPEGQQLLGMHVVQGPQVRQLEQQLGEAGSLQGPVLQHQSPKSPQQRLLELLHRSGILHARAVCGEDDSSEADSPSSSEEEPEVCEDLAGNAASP
Chain of human RAR-related Orphan Receptor gamma (RORg), RORC (gene 6097) (P51449 whole entry, looked up, the tested form may be a part): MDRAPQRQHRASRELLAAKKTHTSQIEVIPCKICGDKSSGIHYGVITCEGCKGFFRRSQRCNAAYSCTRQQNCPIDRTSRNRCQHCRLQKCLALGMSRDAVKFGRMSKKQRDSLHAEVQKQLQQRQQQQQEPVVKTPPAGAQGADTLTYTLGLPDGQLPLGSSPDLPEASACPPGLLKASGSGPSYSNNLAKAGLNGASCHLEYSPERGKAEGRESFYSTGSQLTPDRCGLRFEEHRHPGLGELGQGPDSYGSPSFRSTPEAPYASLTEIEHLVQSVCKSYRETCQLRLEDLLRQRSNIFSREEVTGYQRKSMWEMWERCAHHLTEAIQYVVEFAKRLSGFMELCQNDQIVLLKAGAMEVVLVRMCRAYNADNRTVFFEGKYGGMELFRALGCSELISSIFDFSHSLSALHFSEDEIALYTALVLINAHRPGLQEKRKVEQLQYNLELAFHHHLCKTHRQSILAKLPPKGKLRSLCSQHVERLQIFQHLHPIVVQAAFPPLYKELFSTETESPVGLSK
Chain of Peroxisome proliferator-activated receptor gamma (Homo sapiens) (P37231 whole entry, looked up, the tested form may be a part): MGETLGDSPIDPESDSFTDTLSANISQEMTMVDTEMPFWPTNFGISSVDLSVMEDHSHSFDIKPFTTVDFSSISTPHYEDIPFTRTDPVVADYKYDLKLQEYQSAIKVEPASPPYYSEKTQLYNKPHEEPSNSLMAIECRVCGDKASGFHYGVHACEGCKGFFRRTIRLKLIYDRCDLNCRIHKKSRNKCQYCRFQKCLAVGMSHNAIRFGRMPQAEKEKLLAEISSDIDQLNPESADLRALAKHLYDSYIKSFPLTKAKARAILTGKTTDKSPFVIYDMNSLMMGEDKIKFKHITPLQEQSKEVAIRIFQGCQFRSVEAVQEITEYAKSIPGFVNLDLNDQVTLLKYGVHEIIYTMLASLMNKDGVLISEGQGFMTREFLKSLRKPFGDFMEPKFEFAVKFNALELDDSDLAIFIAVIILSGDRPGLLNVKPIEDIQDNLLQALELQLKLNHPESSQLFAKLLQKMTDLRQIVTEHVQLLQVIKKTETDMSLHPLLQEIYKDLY
Chain of human RAR-related Orphan Receptor beta (RORb), RORB (gene 6096) (Q92753 whole entry, looked up, the tested form may be a part): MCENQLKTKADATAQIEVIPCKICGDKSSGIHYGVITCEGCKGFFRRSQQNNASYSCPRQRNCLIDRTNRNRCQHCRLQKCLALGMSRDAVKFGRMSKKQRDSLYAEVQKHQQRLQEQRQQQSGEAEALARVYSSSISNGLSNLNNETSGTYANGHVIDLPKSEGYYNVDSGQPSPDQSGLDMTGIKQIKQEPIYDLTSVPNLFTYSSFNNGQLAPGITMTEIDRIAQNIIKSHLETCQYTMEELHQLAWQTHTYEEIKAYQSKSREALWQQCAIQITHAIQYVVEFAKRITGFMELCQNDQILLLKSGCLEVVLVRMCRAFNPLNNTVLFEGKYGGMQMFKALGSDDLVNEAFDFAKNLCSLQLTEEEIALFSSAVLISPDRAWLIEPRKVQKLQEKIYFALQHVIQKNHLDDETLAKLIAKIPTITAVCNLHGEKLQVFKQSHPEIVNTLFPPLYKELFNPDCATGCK

Regarding `CC(C)=CCC[C@](C)(O)[C@@H]1CC=C(C)CC1`, the compound was classed as inactive in [1], in assay [2], in [3], in assay [4], in assay [6] and in assay [7]. Further, the compound was classed as inactive in assay [8], in [9] and in assay [10]. For the same compound, the AC50 in assay [5] is 15 µM (active).
For `CC(=O)c1c(C)cc(C(C)(C)C)cc1C`, the outcome in [1], in [2], in assay [3], in assay [4], in assay [5] and in [6] was inactive. Besides, the compound was classed as inactive in [9] and in [11]. The AC50 in assay [10] is 31.4 µM (active).
For the compound `COc1ccnc(CS(=O)c2nc3cc(OC(F)F)ccc3[nH]2)c1OC` (centres undefined), the result in [1], in assay [4], in assay [5], in assay [7], in [8] and in assay [9] was inactive. Also, the compound was classed as inactive in assay [10].
`CC(C)C(C)(C)C(C)(C)C(C)(C)S`: the outcome in assay [1], in assay [8] and in assay [10] was inactive. Besides, the values for the AC50 in assay [4] and in assay [5] were 100 µM (active) and 4.47 µM (active), respectively.
As to `CCOc1ccccc1OCC`, the compound was classed as inactive in assay [1], in assay [4], in [5], in [9], in [10] and in [11].
On to `OCCOc1cccc(OCCO)c1`, for which the compound was called inactive in assay [1], in [2], in assay [4], in [5], in assay [8] and in [11].
`[Ca+2]`: the compound was classed as inactive in assay [1], in assay [3], in assay [5], in assay [8], in [9] and in [10].
